Shown is part of a subset that was picked to be rich in hits.
Tb PYK inh: T. brucei pyruvate kinase inhibition. Q57TT1. TbPYK enzyme, Kinase-Glo Plus ATP luminescence, 45 min. Potency, µM (titrated, usually from 76.8 µM), usual class: inhibitors. 410,000 compounds, 0.12% hits. AID 624173; further: nearly all actives have a fitted effect of over 50% in size
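Assay buffer: 50 mM TEA pH 7.2, 100 mM KCl, 10 mM MgCl2, 0.05% BSA, 0.01% Tween-20. Pyruvate kinase from T. brucei plus substrate met compound, then ADP (130 uM final). Luminescence was read post 45 min RT.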
FBPA Giardia inh: blocks Giardia fructose-bisphosphate aldolase activity; A8B2U2; purified Giardia FBPA; 290,000 compounds, 0.71% hits; Potency, µM (highest dose often 59.6 µM), usual class: inhibitors; AID 2451; further: nearly all actives have a fitted effect of over 55% in size
Target sequence (A8B2U2 whole entry, looked up): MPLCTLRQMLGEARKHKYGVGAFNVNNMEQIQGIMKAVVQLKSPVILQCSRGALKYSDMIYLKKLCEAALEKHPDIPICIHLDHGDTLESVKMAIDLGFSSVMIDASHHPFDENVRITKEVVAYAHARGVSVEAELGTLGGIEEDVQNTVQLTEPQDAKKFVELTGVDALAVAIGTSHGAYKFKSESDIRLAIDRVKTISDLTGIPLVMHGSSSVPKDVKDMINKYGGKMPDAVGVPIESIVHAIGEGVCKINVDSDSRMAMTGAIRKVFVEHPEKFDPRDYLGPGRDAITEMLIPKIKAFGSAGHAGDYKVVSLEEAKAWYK
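Giardia FBPA (40 nM reagent) was preincubated 10 min at RT with compound (up to 57.5 uM final), then substrate plus GAPDH/TPI/NAD/arsenate coupling system with diaphorase/resazurin was added; resorufin fluorescence (525/598 nm) was read after 20 min.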
LmPK inhibitor: blocks Leishmania mexicana pyruvate kinase activity. Q27686. purified LmPK, Kinase-Glo ATP luminescence, 1 h. Potency, µM (series often up to 57.5 µM), usual class: inhibitors. 290,000 compounds, 0.37% hits
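Pyruvate kinase activity monitored as ATP production (luciferase luminescence). Conditions: 0.1 nM enzyme, 0.5 mM PEP, 0.1 mM ADP, 1 h, RT; normalized against uninhibited and no-enzyme wells.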
RE007 growth inh: less growth of the S. pombe RE007 Vpr strain; S. pombe RE007 Vpr strain, BacTiter-Glo ATP luminescence, 24 h; Potency, µM (highest dose often 92.2 µM), most hits filed as inhibitors; 360,000 compounds, 0.21% hits; active means well fitted falling curve with a large enough effect; inconclusive means small, poorly fitted or top-dose-only effect; inactive means no such curve, though single readings can be large or run the other way; further: nearly all actives have a fitted effect of over 50% in size
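Fission yeast RE007 carrying one integrated HIV-1 vpr copy, seeded at OD 0.01 in PMG+AL medium with 23 nL pinned compound. Grown 24 h at 30 degrees; viability read by BacTiter-Glo luminescence after 5 min.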
Cycloheximide cs: affects cycloheximide protein synthesis inhibition readout, counter-screen; max response, %; cell reporter, cycloheximide protein synthesis inhibition counterscreen; AID 2314; 300,000 compounds, 12% hits; in the data active means max response mostly above about 13%, no sharp cut-off; inactive means mostly below about 14%; further: read at 38.3 µM for the half of the compounds with a filed dose
Shiga toxin inh: Shiga toxin inhibition | Vero cells, Shiga toxin protein synthesis inhibition reporter | 290,000 compounds, 9.2% hits | inhibition, % at 38.7 µM; in the data active means inhibition mostly above about 28%, no sharp cut-off; inactive means mostly below about 43%
Of the large screens only hits and unclear results are named; the others gave an inactive call. Unless noted, the call rests on the fitted dose curve; in most records, active means well fitted curve in the direction sought with a large enough effect; inconclusive means small, poorly fitted or top-dose-only effect, or another doubt; inactive means no such curve, though single readings can be large; an effect the other way counts as inactive or inconclusive.

CC1Cc2nc(SCC(=O)NCC3CCCO3)n(-c3ccc(F)cc3)c(=O)c2S1 (configuration not stated)	none
NS(=O)(=O)c1cccc(NC(=O)/C=C/c2cccs2)c1	Cycloheximide cs 30, Shiga toxin inh 48
CCCCCCCCCC(=O)Nn1cnc2ccccc2c1=O	none
O=[N+]([O-])c1ccccc1/C=N\N1CCN(c2ccccc2)CC1	RE007 growth inh inconclusive, Cycloheximide cs 36.3, Shiga toxin inh 61.3
CCC(C)(C)NC(=O)c1ccc2c(c1)N(CC(=O)OC)C(=O)C(C)(C)O2	none
COc1ccc(Cl)cc1NC(=O)[C@H]1O[C@@H]2OC(C)(C)O[C@@H]2[C@H]2OC(C)(C)O[C@H]21	none (no result: FBPA Giardia inh, LmPK inhibitor, RE007 growth inh, Cycloheximide cs, Shiga toxin inh)
CCCSc1nc(=O)n2cc(C)ccc2n1	Cycloheximide cs 33, Shiga toxin inh 57
Cc1ccccc1SC1CCN(Cc2nc(C3CC3)no2)CC1	Cycloheximide cs 19
O=C(CSc1nc2ccccc2[nH]1)NCc1ccc(F)cc1	none
c1ccc(COc2ccc(OCCCN3CCCCC3)cc2)cc1	Cycloheximide cs 32, Shiga toxin inh 53
c1ccc(CCNc2ncnc3c2cnn3-c2ccccc2)cc1	Cycloheximide cs 44, Shiga toxin inh 66
O=C(Nc1cccc(NC(=O)c2ccc(Br)o2)c1)c1ccccc1	none
CCN(Cc1ccccc1)C(=O)CN1C(=O)COc2ccc(S(=O)(=O)N3CCOCC3)cc21	none (no result: FBPA Giardia inh, LmPK inhibitor, RE007 growth inh, Cycloheximide cs, Shiga toxin inh)
Cc1ccc(CC2CC(=O)N(CCc3ccccc3)C2=O)cc1 (configuration not stated)	Cycloheximide cs 19.4
COc1ccc(NC(=O)c2ccc(C(=O)c3ccccc3)o2)cc1	Cycloheximide cs 30
O=C(/C=C/[C@H]1O[C@@H](n2cnc3c(NC(=O)c4ccccc4)ncnc32)[C@H](O)[C@@H]1O)NCc1cccs1	none (no result: FBPA Giardia inh, LmPK inhibitor, Cycloheximide cs, Shiga toxin inh)
COc1ccccc1NC(=O)CN1CCN(C(=O)C2CCCO2)CC1 (configuration not stated)	none
CCCCCCOc1ccc(C(=O)O)cc1	FBPA Giardia inh inconclusive, Cycloheximide cs 16.3, Shiga toxin inh 42.2
CC1=C(c2ccc(C)cc2)S(=O)(=O)N(Cc2ccc(C(=O)NCc3ccccc3)cc2)C1=O	none (no result: FBPA Giardia inh, LmPK inhibitor, RE007 growth inh, Cycloheximide cs, Shiga toxin inh)
Cc1ccc(CNC(=O)c2ccc(CSCc3ccc(Cl)cc3)o2)cc1	none (no result: FBPA Giardia inh, LmPK inhibitor, RE007 growth inh, Cycloheximide cs, Shiga toxin inh)
CCCn1c(=O)c(C(=O)N/N=C/c2ccccc2F)c(O)c2ccccc21	Cycloheximide cs 13
Cc1ccc(NC(=O)CN2CCOCC2)cc1C	none
O=C(CSc1nnc(-c2cccs2)o1)Oc1ccccc1	none (no result: FBPA Giardia inh, LmPK inhibitor, RE007 growth inh, Cycloheximide cs, Shiga toxin inh)
COC(=O)CCN1CCc2cc(N=Nc3ccc([N+](=O)[O-])cc3)ccc21	Cycloheximide cs 39
O=C1c2ccccc2S(=O)(=O)N1CC1CC(c2ccccc2Cl)=NO1 (configuration not stated)	RE007 growth inh inconclusive, Cycloheximide cs 86, Shiga toxin inh active
O=C(Nc1ccc2nc(-c3cccnc3)[nH]c2c1)c1ccco1	none
Cc1oc(-c2ccc(C(=O)Nc3ccc(F)cc3F)cc2)nc1COc1ccccc1	none (no result: FBPA Giardia inh, LmPK inhibitor, RE007 growth inh, Cycloheximide cs, Shiga toxin inh)
CCOc1ccc(NCCC(O)c2ccc(F)cc2)cc1 (configuration not stated)	Cycloheximide cs 23
C/C(=N\NC(=O)c1ccco1)c1ccc(NC(=O)c2ccccc2)cc1	Cycloheximide cs 35, Shiga toxin inh 72
CCCNS(=O)(=O)c1ccc(NC(=O)Cc2cccs2)cc1	Cycloheximide cs 19
O=C(CN1CCCCCC1)Nc1cc([N+](=O)[O-])ccc1Cl	none
COc1ccc2c(c1)c1c(c(=O)n(-c3cc(Cl)ccc3C)c(=O)n1CC(=O)N1CCCC1)n2C	none (no result: FBPA Giardia inh, LmPK inhibitor, RE007 growth inh, Cycloheximide cs, Shiga toxin inh)
CC1CCN(S(=O)(=O)CCNC(=O)c2ccc3c(c2)OCO3)CC1	none (no result: FBPA Giardia inh, LmPK inhibitor, Cycloheximide cs, Shiga toxin inh)
O=C1NC(=O)/C(=C\c2ccc(Br)o2)S1	Cycloheximide cs 23, Shiga toxin inh 20 (no result: RE007 growth inh)
